Most compounds without a hit are left out; they make up all but 2.4% or so of the library.
PTK2B oligo ant = blocks oligomerization of human Pyk2 in cells; Q293 cells, Pyk2 FERM NanoBiT luminescence; hits give low values; 99,000 compounds, 0.83% hits; AID 1347419; z-score (the deposit names both 25 µM and 10 µM);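 active means Z-score of -3 or lower, scaled per plate to the spread of control and sample wells; inactive means z-score above -3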;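 further: negative z-score means lost luminescence so less FERM oligomerization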
IL1B NFkB inh = blocks IL-1B driven NFkB nuclear translocation in HUVEC cells; HUVEC IL-1B NFkB p65 nuclear translocation imaging; inhibition, % at 2 µM; 94,000 compounds, 0.43% hits; AID 796;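 active means inhibition above about 30% together with a positive call from visual inspection of the well image, limit read from the data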;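 further: nuclear over cytoplasmic p65 intensity ratio measured by imaging; 0% = IL-1B stimulated DMSO wells and 100% = unstimulated DMSO wells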
JNK3 blocker = blocks human JNK3 kinase activity. purified JNK3 kinase activity, HTS. inhibition, % at 8 µM. P53779. 60,000 compounds, 0.61% hits. AID 746; in the data active means inhibition above about 17%;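 further: 0% = DMSO and 100% = reference inhibitor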
Target sequence (P53779 whole entry, looked up): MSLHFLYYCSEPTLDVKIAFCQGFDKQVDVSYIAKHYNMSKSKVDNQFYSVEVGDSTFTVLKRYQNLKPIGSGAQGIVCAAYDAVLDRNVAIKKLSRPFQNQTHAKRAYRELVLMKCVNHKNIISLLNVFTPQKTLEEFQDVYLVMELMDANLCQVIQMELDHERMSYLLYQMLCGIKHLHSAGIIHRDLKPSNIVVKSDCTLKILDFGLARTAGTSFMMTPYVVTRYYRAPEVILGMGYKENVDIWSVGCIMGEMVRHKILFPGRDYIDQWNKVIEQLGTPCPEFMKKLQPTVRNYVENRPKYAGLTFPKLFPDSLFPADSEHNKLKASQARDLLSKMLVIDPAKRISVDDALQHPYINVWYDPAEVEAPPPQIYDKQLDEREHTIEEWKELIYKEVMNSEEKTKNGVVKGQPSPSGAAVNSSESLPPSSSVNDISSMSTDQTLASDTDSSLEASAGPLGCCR
FAK blocker = blocks human focal adhesion kinase activity; biochemical FAK kinase activity assay; inhibition, %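 (tested at 7 µM)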; 97,000 compounds, 0.84% hits;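 further: 0% = DMSO and 100% = reference compound high control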
IL1B NFkB pot = enhances IL-1B driven NFkB nuclear translocation; AID 819; activation, % at 2 µM; 94,000 compounds, 0.3% hits; HUVEC IL-1B NFkB p65 nuclear translocation imaging;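 active means activation above 40%, about the mean plus 3 SD, also judged a hit on visual image review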;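 further: percent activation is computed from the nuclear over cytoplasmic p65 intensity ratio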
HUVEC tox IL1B = toxic to HUVEC cells under IL-1B stimulation; cell count reduction, % at 2 µM; 94,000 compounds, 0.41% hits; HUVEC cell count loss, Hoechst imaging, IL-1B stimulated;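 active means cell count reduction more than 3 SD above the screen-wide mean, cut at about 70% in these data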;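 further: normalized per plate to untreated control cells as the no-loss baseline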
FAK inh conf = FAK (human) inhibition confirmed. FAK kinase biochemical inhibition assay. 750 compounds, 28% hits. shares compounds with FAK blocker. inhibition, % at 7 µM
Active calls of the source: *. Unless noted, no stated cut-off is given here; in the data, active means inhibition above about 19%; inactive means the rest.

What do the screens show for `CN1C(=O)/C(=C/c2cn(CC(=O)N3CCCCC3)c3ccccc23)c2ccccc21`?
IL1B NFkB inh: -2; FAK blocker: 26*; IL1B NFkB pot: 2; HUVEC tox IL1B: -12; FAK inh conf: 28*

What do the screens show for `COc1ccc(N(C)S(=O)(=O)c2cccc(C(=O)Nc3ccc(-n4cnnn4)cc3)c2)cc1`?
PTK2B oligo ant: -2.4; IL1B NFkB inh: -14; JNK3 blocker: 3; FAK blocker: 3; IL1B NFkB pot: 14; HUVEC tox IL1B: 5

Results for Cc1ccc2[nH]c3c(NCc4ccco4)ncnc3c2c1 ?
PTK2B oligo ant: 0.02; IL1B NFkB inh: -1; JNK3 blocker: 10; FAK blocker: 34*; IL1B NFkB pot: 1; HUVEC tox IL1B: 7; FAK inh conf: 21*

What do the screens show for `CCc1nnc(NC(=O)Cn2nnc(-c3ccccc3F)n2)s1`?
PTK2B oligo ant: 0.4; JNK3 blocker: -3

Results for CCOC(=O)c1c(C)[nH]c(O)c1C=Nc1ccccc1 ?
PTK2B oligo ant: 1.2; IL1B NFkB inh: -13; FAK blocker: 34*; IL1B NFkB pot: 13; HUVEC tox IL1B: -27; FAK inh conf: 16

How did COc1ccccc1NC(=O)Cn1nnc(-c2ccccc2NC(=O)c2ccco2)n1 do in these assays?
PTK2B oligo ant: -0.09; IL1B NFkB inh: 0; JNK3 blocker: -1; FAK blocker: 27*; IL1B NFkB pot: 0; HUVEC tox IL1B: -4; FAK inh conf: 15

Results for COC(=O)c1cccc2c1-c1ccccc1/C2=N/O ?
PTK2B oligo ant: -1.5; IL1B NFkB inh: -2; JNK3 blocker: 54*; FAK blocker: 50*; IL1B NFkB pot: 2; HUVEC tox IL1B: -133; FAK inh conf: 28*

What do the screens show for `Cc1cc2c(C)nc(-c3ccccc3)nc2o1`?
PTK2B oligo ant: 0.43; IL1B NFkB inh: 7; JNK3 blocker: -4; FAK blocker: 25*; IL1B NFkB pot: -7; HUVEC tox IL1B: -26; FAK inh conf: -1

Results for N#CC1=C(N)Oc2cc(O)ccc2C1c1ccncc1 (centres undefined) ?
PTK2B oligo ant: -0.13; IL1B NFkB inh: 1; JNK3 blocker: 6; FAK blocker: 0; IL1B NFkB pot: -1; HUVEC tox IL1B: -62

Results for CC1=C(C(=O)OCc2ccccc2)C(c2ccc(N3CCOCC3)cc2)NC(=O)N1 (centres undefined) ?
PTK2B oligo ant: -0.51; IL1B NFkB inh: -16; JNK3 blocker: -3; FAK blocker: 1; IL1B NFkB pot: 16; HUVEC tox IL1B: 17

What do the screens show for `FC(F)(F)c1cccc(NC(=S)NNC(=S)NCc2ccccc2)c1`?
PTK2B oligo ant: -1.4; IL1B NFkB inh: 4; FAK blocker: 4; IL1B NFkB pot: -4; HUVEC tox IL1B: 10

What do the screens show for `CCn1c(SCC(=O)Nc2ccccc2-c2ccccc2)nnc1-c1ccoc1C`?
PTK2B oligo ant: -0.98

What do the screens show for `O=C(CCn1nc(-c2ccccc2)ccc1=O)N1CCN(c2ccccn2)CC1`?
JNK3 blocker: 2

What do the screens show for `CN1CCc2nc3sc(C(=O)C45CC6CC(CC(C6)C4)C5)c(N)c3cc2C1`?
PTK2B oligo ant: -0.02; IL1B NFkB inh: 2; FAK blocker: 51*; IL1B NFkB pot: -2; HUVEC tox IL1B: 10; FAK inh conf: 34*

How did Cc1ccc(OC(=O)c2ccccc2P(=O)(O)O)cc1 do in these assays?
PTK2B oligo ant: 1.3; IL1B NFkB inh: -20; FAK blocker: 50*; IL1B NFkB pot: 20; HUVEC tox IL1B: -11; FAK inh conf: 44*

Results for CCOC(=O)N1CCN(c2ncnc3c2oc2nc(CC(C)C)c4c(c23)CCC4)CC1 ?
JNK3 blocker: -5

How did c1ccc2c(c1)nc(N1CCOCC1)c1c3ccccc3[nH]c21 do in these assays?
PTK2B oligo ant: -1.8; IL1B NFkB inh: -15; JNK3 blocker: 59*; FAK blocker: 31*; IL1B NFkB pot: 15; HUVEC tox IL1B: -34; FAK inh conf: 14

What do the screens show for `Cc1ccc(-c2c(C#N)c(N)n3c(nc4ccccc43)c2C#N)cc1`?
PTK2B oligo ant: -4*; IL1B NFkB inh: 13; FAK blocker: 24*; IL1B NFkB pot: -13; HUVEC tox IL1B: 3; FAK inh conf: 3

What do the screens show for `Clc1ccc(Br)cc1-c1nc(-c2ccncc2)no1`?
PTK2B oligo ant: 0.01; IL1B NFkB inh: 12; JNK3 blocker: 9; FAK blocker: 28*; IL1B NFkB pot: -12; HUVEC tox IL1B: 10; FAK inh conf: 6

What do the screens show for `O=C1C(=O)c2c(C(=O)c3ccccc3)coc2-c2ccccc21`?
PTK2B oligo ant: -3.6*; FAK blocker: 32*; FAK inh conf: 20*

Results for Nc1nc(CN2CCCCCC2)nc(Nc2ccccc2)n1 ?
PTK2B oligo ant: 0.46; IL1B NFkB inh: -8; FAK blocker: -11; IL1B NFkB pot: 8; HUVEC tox IL1B: -10

How did Cc1cc(=O)oc2cc(OC(=O)CCN3C(=O)c4ccccc4C3=O)ccc12 do in these assays?
PTK2B oligo ant: 0.53; IL1B NFkB inh: -3; FAK blocker: 5; IL1B NFkB pot: 3; HUVEC tox IL1B: -61

Results for Cc1cc(Cl)c(S(=O)(=O)N2CC(C)OC(C)C2)cc1OCC(N)=O (centres undefined) ?
PTK2B oligo ant: 0.7; IL1B NFkB inh: 9; JNK3 blocker: 5; FAK blocker: 2; IL1B NFkB pot: -9; HUVEC tox IL1B: -10

What do the screens show for `CC1(C)CCCN(C(=O)c2coc(=O)c(Br)c2)C1`?
PTK2B oligo ant: -0.28; IL1B NFkB inh: 1; JNK3 blocker: 4; FAK blocker: 46*; IL1B NFkB pot: -1; HUVEC tox IL1B: -33; FAK inh conf: 68*

How did O=c1c(-c2nc3ccccc3o2)c2oc3ccccc3n2c2ccccc12 do in these assays?
IL1B NFkB inh: 4; JNK3 blocker: 5; FAK blocker: 24*; IL1B NFkB pot: -4; HUVEC tox IL1B: -11; FAK inh conf: -1

Results for Cc1ccc(C)c(N(CC(=O)NCCSCc2ccco2)S(C)(=O)=O)c1 ?
PTK2B oligo ant: -0.31; IL1B NFkB inh: -16; JNK3 blocker: 1; FAK blocker: 0; IL1B NFkB pot: 16; HUVEC tox IL1B: -9

How did O=C(Oc1ccccc1Cl)c1ccccc1P(=O)(O)O do in these assays?
PTK2B oligo ant: 0.68; IL1B NFkB inh: -28; FAK blocker: 72*; IL1B NFkB pot: 28; HUVEC tox IL1B: -10; FAK inh conf: 68*

What do the screens show for `CCOC(=O)c1cnn(-c2ccccc2)c1-n1cccc1`?
PTK2B oligo ant: -0.18; IL1B NFkB inh: -5; FAK blocker: 0; IL1B NFkB pot: -24; HUVEC tox IL1B: 39

Results for CC1CCCC(C)N1C(=O)Cn1cc(/C=C2/C(=O)Nc3ccccc32)c2ccccc21 (centres undefined) ?
PTK2B oligo ant: -3; IL1B NFkB inh: 6; FAK blocker: 5; IL1B NFkB pot: -6; HUVEC tox IL1B: 9

Assay outcomes as filed in PubChem.
